Inconclusive results are not listed. The source made the active and inactive calls. The calls were made as follows, unless noted: active = hit-call score of the fitted dose curve at least 0.9, where 1 is the maximum; inactive = score below 0.9.
Assays:
[1] = target: human RAR-related Orphan Receptor gamma (RORg), RORC (gene 6097) (UniProt P51449); experiment: ATG_RORg_TRANS: Attagene TRANS-FACTORIAL HepG2 Assay for human RAR-related Orphan Receptor gamma (RORg) (AID 2283011; active = hit-call score of the fitted dose curve at least 0.9, where 1 is the maximum)
Method in brief: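 Reporter transcripts from a transfected RORg-GAL4 chimera in HepG2 cells were quantified 24 h after dosing by RT-PCR, 6-FAM labelling, HpaI digestion and capillary electrophoresis; increases over DMSO baseline were fitted.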

[2] = read-out: E-selectin (Homo sapiens) (UniProt P16581); experiment: BSK_3C_Eselectin: BioMAP Diversity Plus: 3C Assay for Eselectin Biomarker Activity (AID 2283015); settings: primary human endothelial cells (HUVEC); actives raise or lower the signal;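 also: cell surface E-selectin protein quantified by ELISA 24 h after dosing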
Method in brief: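 E-selectin ELISA readout, fitted bidirectionally relative to DMSO, taken 24 h post-dosing in HUVEC cultures of the 3C system. Overt cytotoxicity tracked with sulforhodamine B staining of parallel wells.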

[3] = read-out: Interleukin-1 alpha (IL1a), IL1A (gene 3552); experiment: BSK_BE3C_IL1a: BioMAP Diversity Plus: BE3C Assay for Interleukin-1 alpha (IL1a) Biomarker Activity (AID 2283016); settings: primary human bronchial epithelial cells; actives raise or lower the signal
Method in brief: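 Cultures of primary human bronchial epithelial cells receive test chemical. After 24 h, IL-1a is quantified by ELISA, while parallel wells are fixed in TCA and SRB-stained for total protein. Changes in either direction are fitted relative to DMSO.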

[4] = read-out: Monocyte Chemoattractant Protein-1 (MCP1), CCL2 (gene 6347); experiment: BSK_4H_MCP1: BioMAP Diversity Plus: 4H Assay for Monocyte Chemoattractant Protein-1 (MCP1) Biomarker Activity (AID 2283018); settings: primary human endothelial cells (HUVEC); actives raise or lower the signal
Method in brief: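 Readout: MCP-1 ELISA on compound-treated HUVEC, sampled 24 h post-dosing. Baseline and negative control DMSO; bidirectional fit. Overt toxicity checked alongside by sulforhodamine B protein staining at time of biomarker measurement.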

[5] = read-out: Human Leukocyte Antigen - DR isotype (HLADR), HLA-DRA (gene 3122); experiment: BSK_3C_HLADR: BioMAP Diversity Plus: 3C Assay for Human Leukocyte Antigen - DR isotype (HLADR) Biomarker Activity (AID 2283019); settings: primary human endothelial cells (HUVEC); actives raise or lower the signal;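 also: ELISA of cell-surface HLA-DR on HUVEC 24 h after dosing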
Method in brief: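 Bidirectional fitting against DMSO was applied to the HLA-DR ELISA signal from human umbilical vein endothelial cells, 24 h post-dose. Cytotoxicity came from parallel SRB total-protein staining; 3C proliferation was counted by SRB at 48 h.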

[6] = read-out: Interleukin-8 (IL8), CXCL8 (gene 3576); experiment: BSK_3C_IL8: BioMAP Diversity Plus: 3C Assay for Interleukin-8 (IL8) Biomarker Activity (AID 2283020); settings: primary human endothelial cells (HUVEC); actives raise or lower the signal
Method in brief: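 Human vascular endothelial cells (umbilical vein) in the 3C system; IL-8 level detected by ELISA at 24 h post-dose, with DMSO as baseline.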

[7] = read-out: Monokine induced gamma interferon (MIG), CXCL9 (gene 4283); experiment: BSK_3C_MIG: BioMAP Diversity Plus: 3C Assay for Monokine induced gamma interferon (MIG) Biomarker Activity (AID 2283021); settings: primary human endothelial cells (HUVEC); actives raise or lower the signal
Method in brief: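 After 24 h of treatment, human umbilical vein endothelial cultures (3C system) had their MIG biomarker level determined by ELISA, with DMSO serving as negative control.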

[8] = target: human Vitamin D Receptor (VDR), VDR (gene 7421) (UniProt P11473); experiment: ATG_VDR_TRANS: Attagene TRANS-FACTORIAL HepG2 Assay for human Vitamin D Receptor (VDR) (AID 2283022; active = hit-call score of the fitted dose curve at least 0.9, where 1 is the maximum)
Method in brief: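 Transactivation by an exogenous VDR-Gal4 chimera in transiently transfected HepG2 cells was measured as reporter transcript level 24 hours after chemical treatment. RT-PCR products were analysed by capillary electrophoresis and fitted in the positive direction relative to DMSO.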

[9] = BSK_3C_SRB: Viability Assessment in the BioMAP Diversity Plus: 3C Assay (AID 2283023); settings: primary human endothelial cells (HUVEC);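 also: fitted both ways against DMSO so a hit may be signal rise or drop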
Method in brief: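 Cytotoxicity readout in parallel HUVEC 3C cultures: after 24 h compound exposure, cells fixed with 10% TCA, stained with 0.1% SRB and read at 560 nm. Gain or loss relative to DMSO fitted.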

[10] = read-out: Matrix Metallopeptidase 1 (MMP1), MMP1 (gene 4312); experiment: BSK_BE3C_MMP1: BioMAP Diversity Plus: BE3C Assay for Matrix Metallopeptidase 1 (MMP1) Biomarker Activity (AID 2283024); settings: primary human bronchial epithelial cells; actives raise or lower the signal
Method in brief: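 Dose cells, wait 24 h, run MMP1 ELISA; cells are human bronchial epithelial primaries. Both increases and decreases relative to DMSO counted.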

[11] = read-out: Pselectin, SELP (gene 6403); experiment: BSK_4H_Pselectin: BioMAP Diversity Plus: 4H Assay for Pselectin Biomarker Activity (AID 2283026); settings: primary human endothelial cells (HUVEC); actives raise or lower the signal
Method in brief: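 Human vascular endothelium from umbilical vein; P-selectin measured by ELISA at 24 h post-dose, with cytotoxicity checked by sulforhodamine B total-protein staining in parallel cultures (0.1% SRB after 10% TCA fixation, read at 560 nm).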

[12] = BSK_4H_SRB: Viability Assessment in the BioMAP Diversity Plus: 4H Assay (AID 2283027); settings: primary human endothelial cells (HUVEC);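 also: cells exposed to compound for 24 h before staining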
Method in brief: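 Human umbilical vein endothelial cells, 24 h after chemical dosing; total protein measured by 0.1% sulforhodamine B staining after 10% TCA fixation, read at 560 nm. Bidirectional fitting against DMSO.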

[13] = BSK_BE3C_SRB: Viability Assessment in the BioMAP Diversity Plus: BE3C Assay (AID 2283028); settings: primary human bronchial epithelial cells
Method in brief: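 Cytotoxicity read-out: SRB (0.1%) staining of TCA-fixed (10%) human lung bronchial epithelial cells, absorbance 560 nm, 24 h post-dosing. Curves fitted both directions relative to DMSO.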

[14] = read-out: Urokinase-type plasminogen activator receptor (uPAR), PLAUR (gene 5329); experiment: BSK_4H_uPAR: BioMAP Diversity Plus: 4H Assay for Urokinase-type plasminogen activator receptor (uPAR) Biomarker Activity (AID 2283030); settings: primary human endothelial cells (HUVEC); actives raise or lower the signal
Method in brief: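 uPAR level read by ELISA on HUVEC cultures (BioMAP 4H) 24 h post-dosing, analyzed for gain or loss relative to DMSO. Parallel SRB staining assessed overt cytotoxicity.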

[15] = target: human Thyroid Receptor alpha (THRa1), THRA (gene 7067) (UniProt P10827); experiment: ATG_THRa1_TRANS: Attagene TRANS-FACTORIAL HepG2 Assay for human Thyroid Receptor alpha (THRa1) (AID 2283014; active = hit-call score of the fitted dose curve at least 0.9, where 1 is the maximum)
Method in brief: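 Transcripts from GAL4-UAS-driven reporters, measured after 24 h compound exposure by RT-PCR plus capillary electrophoresis of 6-FAM-labeled fragments, were fitted for gain of signal relative to DMSO. Cells: transiently transfected HepG2 expressing NR-Gal4 chimeras.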

[16] = BSK_3C_Vis: BioMAP Diversity Plus: 3C Assay for Morphology Visualization (AID 2283025); settings: primary human endothelial cells (HUVEC);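 also: fitted both ways so gain or loss versus DMSO counts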
Method in brief: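 Endothelial cells from human umbilical vein were treated with test chemicals for 24 h and inspected by light microscopy for changes in cell conformation.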

[17] = read-out: Thrombomodulin, THBD (gene 7056); experiment: BSK_3C_Thrombomodulin: BioMAP Diversity Plus: 3C Assay for Thrombomodulin Biomarker Activity (AID 2283029); settings: primary human endothelial cells (HUVEC); actives raise or lower the signal
Method in brief: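 Thrombomodulin ELISA, human primary HUVEC, 24 h post-dose; data fitted in both directions relative to DMSO.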

[18] = target: Retinoic acid receptor RXR-alpha (Homo sapiens) (UniProt P19793); experiment: ATG_RXRa_TRANS: Attagene TRANS-FACTORIAL HepG2 Assay for human Retinoid X Receptor alpha (RXRa) (AID 2283012; active = hit-call score of the fitted dose curve at least 0.9, where 1 is the maximum)
Method in brief: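 Cells (HepG2) carried transiently transfected GAL4-responsive reporter units. Following a 24 h chemical incubation, reporter mRNA induction was read via RT-PCR fragment analysis; DMSO served as negative control and baseline.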

[19] = target: human Retinoid X Receptor beta (RXRb), RXRB (gene 6257) (UniProt P28702); experiment: ATG_RXRb_TRANS: Attagene TRANS-FACTORIAL HepG2 Assay for human Retinoid X Receptor beta (RXRb) (AID 2283013; active = hit-call score of the fitted dose curve at least 0.9, where 1 is the maximum)
Method in brief: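 Multiplexed TRANS reporter assay in HepG2; 24 h dosing; reporter mRNA by RT-PCR/CE fluorescence; gain-of-signal relative to DMSO.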

[20] = read-out: Monocyte Chemoattractant Protein-1 (MCP1), CCL2 (gene 6347); experiment: BSK_3C_MCP1: BioMAP Diversity Plus: 3C Assay for Monocyte Chemoattractant Protein-1 (MCP1) Biomarker Activity (AID 2283017); settings: primary human endothelial cells (HUVEC); actives raise or lower the signal
Method in brief: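 MCP-1 was measured by ELISA 24 h after dosing in primary HUVEC 3C cultures and fitted in both directions relative to DMSO; cytotoxicity was checked by SRB total-protein staining in parallel wells.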

Measured: outcome

E-selectin (Homo sapiens), sequence (P16581 whole entry, looked up): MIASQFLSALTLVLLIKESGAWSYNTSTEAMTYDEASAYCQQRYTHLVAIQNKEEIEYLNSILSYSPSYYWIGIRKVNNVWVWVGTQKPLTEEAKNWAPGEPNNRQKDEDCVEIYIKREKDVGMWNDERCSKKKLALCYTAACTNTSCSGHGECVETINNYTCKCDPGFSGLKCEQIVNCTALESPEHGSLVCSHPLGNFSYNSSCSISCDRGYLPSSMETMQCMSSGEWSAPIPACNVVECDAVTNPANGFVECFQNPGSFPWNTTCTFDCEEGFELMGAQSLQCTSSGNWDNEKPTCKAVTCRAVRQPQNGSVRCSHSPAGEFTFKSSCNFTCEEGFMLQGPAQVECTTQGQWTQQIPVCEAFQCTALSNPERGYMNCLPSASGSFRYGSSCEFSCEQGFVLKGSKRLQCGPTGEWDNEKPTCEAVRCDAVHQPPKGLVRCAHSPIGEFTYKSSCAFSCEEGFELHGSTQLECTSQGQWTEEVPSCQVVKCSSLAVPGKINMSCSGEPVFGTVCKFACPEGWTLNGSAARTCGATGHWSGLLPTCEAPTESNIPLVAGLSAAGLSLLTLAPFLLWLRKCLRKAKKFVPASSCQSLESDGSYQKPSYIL
human Vitamin D Receptor (VDR), VDR (gene 7421), sequence (P11473 whole entry, looked up, the tested form may be a part): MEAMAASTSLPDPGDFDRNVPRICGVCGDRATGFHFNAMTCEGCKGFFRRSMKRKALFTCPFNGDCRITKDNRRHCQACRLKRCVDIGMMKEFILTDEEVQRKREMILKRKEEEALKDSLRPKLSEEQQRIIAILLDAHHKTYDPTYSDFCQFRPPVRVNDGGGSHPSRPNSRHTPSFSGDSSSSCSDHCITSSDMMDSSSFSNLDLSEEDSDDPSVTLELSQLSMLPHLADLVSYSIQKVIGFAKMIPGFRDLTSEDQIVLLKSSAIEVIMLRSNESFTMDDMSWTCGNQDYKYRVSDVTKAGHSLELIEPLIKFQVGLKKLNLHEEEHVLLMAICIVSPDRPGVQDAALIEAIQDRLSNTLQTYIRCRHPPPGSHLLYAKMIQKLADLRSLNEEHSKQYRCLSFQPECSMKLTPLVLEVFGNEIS
human RAR-related Orphan Receptor gamma (RORg), RORC (gene 6097), sequence (P51449 whole entry, looked up, the tested form may be a part): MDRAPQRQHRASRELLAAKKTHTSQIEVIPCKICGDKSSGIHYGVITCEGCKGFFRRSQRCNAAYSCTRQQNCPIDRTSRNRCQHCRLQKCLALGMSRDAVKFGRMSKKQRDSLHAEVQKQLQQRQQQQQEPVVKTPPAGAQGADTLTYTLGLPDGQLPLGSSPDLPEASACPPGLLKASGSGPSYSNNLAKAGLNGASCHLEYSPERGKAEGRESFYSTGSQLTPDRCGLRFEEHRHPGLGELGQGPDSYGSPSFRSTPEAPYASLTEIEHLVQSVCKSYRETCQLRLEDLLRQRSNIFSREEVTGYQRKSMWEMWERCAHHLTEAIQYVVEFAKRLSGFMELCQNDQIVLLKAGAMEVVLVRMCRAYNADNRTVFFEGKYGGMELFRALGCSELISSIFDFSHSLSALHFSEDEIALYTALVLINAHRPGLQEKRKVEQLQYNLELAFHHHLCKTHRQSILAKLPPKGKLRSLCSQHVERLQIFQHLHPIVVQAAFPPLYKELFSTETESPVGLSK
human Retinoid X Receptor beta (RXRb), RXRB (gene 6257), sequence (P28702 whole entry, looked up): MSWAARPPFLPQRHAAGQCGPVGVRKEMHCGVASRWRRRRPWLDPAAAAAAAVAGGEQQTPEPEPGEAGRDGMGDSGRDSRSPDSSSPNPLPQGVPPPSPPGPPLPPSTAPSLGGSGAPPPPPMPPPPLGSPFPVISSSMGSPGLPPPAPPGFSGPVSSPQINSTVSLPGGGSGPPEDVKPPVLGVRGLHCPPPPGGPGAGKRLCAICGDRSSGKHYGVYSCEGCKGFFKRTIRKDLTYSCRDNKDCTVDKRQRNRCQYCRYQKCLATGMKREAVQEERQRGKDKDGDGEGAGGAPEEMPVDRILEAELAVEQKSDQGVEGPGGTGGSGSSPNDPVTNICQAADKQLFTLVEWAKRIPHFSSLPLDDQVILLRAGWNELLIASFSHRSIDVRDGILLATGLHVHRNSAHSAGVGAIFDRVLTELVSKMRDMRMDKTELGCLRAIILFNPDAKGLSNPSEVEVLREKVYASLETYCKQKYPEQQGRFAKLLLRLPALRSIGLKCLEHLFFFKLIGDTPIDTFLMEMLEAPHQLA
human Thyroid Receptor alpha (THRa1), THRA (gene 7067), sequence (P10827 whole entry, looked up, the tested form may be a part): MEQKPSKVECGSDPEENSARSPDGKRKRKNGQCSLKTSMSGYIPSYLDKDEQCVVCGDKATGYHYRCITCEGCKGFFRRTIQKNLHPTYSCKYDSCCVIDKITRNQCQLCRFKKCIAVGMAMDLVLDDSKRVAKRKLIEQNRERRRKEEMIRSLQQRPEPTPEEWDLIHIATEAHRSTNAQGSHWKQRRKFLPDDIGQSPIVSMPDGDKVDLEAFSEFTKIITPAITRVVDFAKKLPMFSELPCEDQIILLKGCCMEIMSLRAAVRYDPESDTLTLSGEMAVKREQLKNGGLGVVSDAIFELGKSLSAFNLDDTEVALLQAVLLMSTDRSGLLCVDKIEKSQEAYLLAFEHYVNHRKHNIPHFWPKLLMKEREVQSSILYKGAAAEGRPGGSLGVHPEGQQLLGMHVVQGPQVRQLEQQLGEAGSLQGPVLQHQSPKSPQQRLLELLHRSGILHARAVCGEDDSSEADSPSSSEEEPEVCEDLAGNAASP
Retinoic acid receptor RXR-alpha (Homo sapiens), sequence (P19793 whole entry, looked up, the tested form may be a part): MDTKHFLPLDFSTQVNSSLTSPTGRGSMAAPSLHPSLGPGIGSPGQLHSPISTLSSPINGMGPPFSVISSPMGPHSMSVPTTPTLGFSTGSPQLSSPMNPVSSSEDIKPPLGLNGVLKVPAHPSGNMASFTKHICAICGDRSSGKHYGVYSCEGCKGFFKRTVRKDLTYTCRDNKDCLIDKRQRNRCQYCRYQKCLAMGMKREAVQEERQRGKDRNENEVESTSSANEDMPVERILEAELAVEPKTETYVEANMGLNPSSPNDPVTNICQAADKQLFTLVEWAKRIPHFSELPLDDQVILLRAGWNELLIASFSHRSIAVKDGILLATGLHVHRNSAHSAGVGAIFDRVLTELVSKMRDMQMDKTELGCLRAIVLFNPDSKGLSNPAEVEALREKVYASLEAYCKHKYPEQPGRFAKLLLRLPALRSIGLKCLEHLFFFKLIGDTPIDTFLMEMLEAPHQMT

NC(=O)NN=Cc1ccc([N+](=O)[O-])o1
not listed: [15] | [16] | [17] | [18] | [19] | [20]
inactive: all other assays above

CCCCCOC(C)=O
not listed: [18] | [19] | [20]
inactive: all other assays above

c1ccc2ncccc2c1
not listed: [8] | [15] | [16] | [18] | [19] | [20]
inactive: all other assays above

O=C(O)c1cccc(C[C@@H]2COc3ccc(OCc4nc5cc(F)ccc5s4)cc3[C@@H]2O)c1
not listed: [1] | [8] | [15] | [16] | [20]
inactive: all other assays above

CCCCOC(=O)c1ccccc1
not listed: [1] | [8] | [15] | [17]
inactive: all other assays above

FC(F)(F)COC(OCC(F)(F)F)OCC(F)(F)F
not listed: [15] | [16] | [17] | [18] | [20]
inactive: all other assays above

O=c1[nH]cnc2c1ncn2[C@H]1CC[C@@H](CO)O1
not listed: [8] | [16] | [18] | [19]
inactive: all other assays above

CCOC(N)=O
not listed: [8] | [15] | [18] | [19] | [20]
inactive: all other assays above
